PubChem BioAssay (NCATS)
Results filed as inconclusive are left out. Calls of active or inactive are those of the source. Calls come from the whole dose curve; as a rule, active = well fitted curve in the direction sought with a large enough effect; inconclusive = small, poorly fitted or top-dose-only effect, or another doubt; inactive = no such curve, though single readings can be large; an effect the other way counts as inactive or inconclusive.

Experiments:
[1] = NS1 protein of Zika virus - qHTS assay to identify small molecule inhibitors in human HEK 293 cells (AID 1347053); note: nearly all actives have a fitted effect of over 55% in size
Summary of the method: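 HEK 293 cells pretreated with compound for 1 h, then infected with ZIKV MR766 (MOI 0.5) for 24 h at 37 C. NS1 detected by TR-FRET with two anti-NS1 antibodies; normalized to uninfected (0%) and infected (100%) wells.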

[2] = qHTS of pediatric cancer cell lines to identify multiple opportunities for drug repurposing: Primary screen for DAOY cells (AID 1347090); note: nearly all actives have a fitted effect of over 55% in size
Summary of the method: (§1)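 Viability measured as metabolically active cells via CellTiter-Glo luminescence following 48 hours of compound exposure, 11-point dilutions in confirmatory testing. 500-1,000 cells/well plated 5 hours before dosing; controls were DMSO and 2.3 µM bortezomib.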

[3] = qHTS of pediatric cancer cell lines to identify multiple opportunities for drug repurposing: Primary screen for SJ-GBM2 cells (AID 1347091)
Summary of the method: as §1

[4] = qHTS of pediatric cancer cell lines to identify multiple opportunities for drug repurposing: Primary screen for A673 cells (AID 1347092); note: nearly all actives have a fitted effect of over 45% in size
Summary of the method: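 Cell viability of A673 measured by CellTiter-Glo ATP luminescence after 48 hours compound exposure. Dilution series spanned 0.78 nM to 46 µM (MIPE, 11-point) or 0.59 nM to 46 µM (NPC, 8-point); bortezomib 2.3 uM positive control.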

[5] = qHTS of pediatric cancer cell lines to identify multiple opportunities for drug repurposing: Primary screen for SK-N-MC cells (AID 1347093)
Summary of the method: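 Metabolically active cells were quantified by ATP-dependent luminescence (CellTiter-Glo, 15 min at room temperature) following 48 h treatment. Cells had been plated at 500-1,000 per well and settled for 5 h beforehand.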

[6] = qHTS of pediatric cancer cell lines to identify multiple opportunities for drug repurposing: Primary screen for BT-37 cells (AID 1347094)
Summary of the method: (§2)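 Primary screen of approved and investigational compounds on cells in growth media at 37 degrees C, 5% CO2. MIPE set at 11-point and NPC set at 8-point dilutions; viability scored by ATP-based luminescence at 48 hours.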

[7] = qHTS of pediatric cancer cell lines to identify multiple opportunities for drug repurposing: Primary screen for NB-EBc1 cells (AID 1347095)
Summary of the method: as §2

[8] = qHTS of pediatric cancer cell lines to identify multiple opportunities for drug repurposing: Primary screen for U-2 OS cells (AID 1347096); note: nearly all actives have a fitted effect of over 50% in size
Summary of the method: (§3)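 Viability after 48 h compound treatment at 37C, 500-1,000 cells/well, read as ATP luminescence with CellTiter-Glo. Primary screens used 11-point (MIPE, 0.78 nM-46 µM) or 8-point (NPC, 0.59 nM-46 µM) final concentrations; follow-up screens used 11-point dilutions.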

[9] = qHTS of pediatric cancer cell lines to identify multiple opportunities for drug repurposing: Primary screen for Saos-2 cells (AID 1347097); note: nearly all actives have a fitted effect of over 40% in size
Summary of the method: as §2

[10] = qHTS of pediatric cancer cell lines to identify multiple opportunities for drug repurposing: Primary screen for NB1643 cells (AID 1347099); note: nearly all actives have a fitted effect of over 50% in size
Summary of the method: as §2

[11] = qHTS of pediatric cancer cell lines to identify multiple opportunities for drug repurposing: Primary screen for LAN-5 cells (AID 1347100)
Summary of the method: as §3

[12] = qHTS of pediatric cancer cell lines to identify multiple opportunities for drug repurposing: Primary screen for BT-12 cells (AID 1347101); note: nearly all actives have a fitted effect of over 25% in size
Summary of the method: (§4)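 Cells (500-1,000/well) rested 5 h, then received compounds for 48 h; metabolically active cells were measured by CellTiter-Glo luminescence. Final concentrations spanned up to 46 µM (MIPE, 11-point) or 0.59 nM-46 µM (NPC, 8-point) in primary screens, 11-point in follow-ups.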

[13] = qHTS of pediatric cancer cell lines to identify multiple opportunities for drug repurposing: Primary screen for TC32 cells (AID 1347089); note: nearly all actives have a fitted effect of over 60% in size
Summary of the method: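 Luminescent ATP read-out (CellTiter-Glo) of metabolically active TC32 cells after 48 h exposure. Concentration-response curves came from 11-point (MIPE, 0.78 nM–46 µM) or 8-point (NPC, 0.59 nM–46 µM) primary titrations; follow-up used 11 points.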

[14] = qHTS of pediatric cancer cell lines to identify multiple opportunities for drug repurposing: Primary screen for SK-N-SH cells (AID 1347098); note: nearly all actives have a fitted effect of over 65% in size
Summary of the method: as §4

[15] = qHTS of pediatric cancer cell lines to identify multiple opportunities for drug repurposing: Primary screen for Rh18 cells (AID 1347102); note: nearly all actives have a fitted effect of over 65% in size
Summary of the method: as §3

Measured: Potency
Potency is the fitted concentration of half-maximal effect.

CN[C@@H](C)C(=O)N[C@H]1CN(C(=O)CC(C)C)CC[C@H]2CC[C@@H](C(=O)NC(c3ccccc3)c3ccccc3)N2C1=O
active: [2] 2.35 µM | [3] 0.935 µM | [4] 0.0074 µM | [5] 0.372 µM | [6] 0.153 µM | [7] 2.96 µM | [9] 0.296 µM | [11] 0.187 µM | [12] 0.485 µM
inactive: [1] | [8] | [10]

Nc1ncnc2c1ncn2[C@@H]1O[C@@H](CO)[C@H](O)[C@H]1O
not listed: [2] | [4] | [7] | [9]
inactive: all other assays above

C[C@]12CCC3c4ccc(O)cc4CCC3C1CCC2=O (stereo not given in full)
not listed: [2] | [3] | [4] | [9] | [10]
inactive: all other assays above

CO[C@H]1C=CO[C@@]2(C)Oc3c(C)c(O)c4c(O)c(c5c(c4c3C2=O)NC2(CCN(CC(C)C)CC2)N=5)=NC(=O)C(C)=CC=C[C@H](C)[C@H](O)[C@@H](C)[C@@H](O)[C@@H](C)[C@H](OC(C)=O)[C@H]1C
not listed: [6] | [7] | [11] | [13]
inactive: all other assays above

Oc1ccc(C2=Cc3ccc(O)cc3OC2)cc1
active: [1] 10.5 µM | [3] 5.26 µM | [4] 2.35 µM | [5] 1.66 µM | [6] 12.2 µM | [7] 1.66 µM | [9] 11.8 µM | [10] 9.35 µM | [11] 2.35 µM | [12] 4.85 µM
inactive: [8]

Cc1ccc(F)c(NC(=O)Nc2ccc(-c3cccc4[nH]nc(N)c34)cc2)c1
active: [2] 23.5 µM | [3] 23.5 µM | [4] 14.8 µM | [5] 20.9 µM | [9] 18.7 µM | [14] 24.1 µM | [11] 20.9 µM
inactive: [1]

Cc1ccc(/C=N/NC(=O)c2ccccc2Oc2ccccc2)o1
active: [3] 20.9 µM | [5] 16.6 µM | [7] 23.5 µM | [10] 18.7 µM
inactive: [1] | [13] | [8] | [15]

COc1cc2nc(-c3ccc(N4CCN(C)CC4)cc3)nc(NCCN3CCOCC3)c2cc1OC
active: [1] 0.332 µM | [2] 0.0743 µM | [3] 0.148 µM | [4] 0.0235 µM | [5] 0.0372 µM | [6] 3.06 µM | [7] 1.48 µM | [8] 0.935 µM | [9] 0.296 µM | [14] 4.82 µM | [10] 1.87 µM | [11] 0.0187 µM | [12] 0.153 µM | [15] 0.235 µM

O=c1cc(-c2ccccc2)oc2cc(O)cc(O)c12
inactive: [1] | [13] | [4] | [5] | [8] | [9] | [10] | [15]

Nc1ncnc2c1ncn2[C@@H]1O[C@H](CO)C[C@@H]1O
inactive: [1] | [13] | [3] | [8] | [9] | [11] | [12] | [15]

O=C1NC(=O)C(=Cc2ccc(-c3ccc(F)cc3)o2)S1
active: [10] 18.7 µM
inactive: [1] | [13] | [3] | [8] | [11] | [15]

Clc1ccc(-c2nc3sccn3c2C=NOCc2ccc(Cl)c(Cl)c2)cc1
inactive: [1] | [13] | [3] | [6] | [8] | [11] | [12] | [15]

NC(=O)[C@@H](CCC(F)(F)F)N(Cc1ccc(-c2ncon2)cc1F)S(=O)(=O)c1ccc(Cl)cc1
inactive: [1] | [13] | [7] | [8] | [14] | [11] | [15]
active: [5] 23.5 µM | [10] 23.5 µM

CCOc1ccc(Nc2nc(-c3c(C)nc4ccccn34)cs2)cc1
active: [13] 0.165 µM | [4] 0.003 µM | [5] 0.0047 µM | [11] 0.001 µM
inactive: [1] | [8] | [9] | [14] | [10] | [15]

O=C(Nc1cc(Cl)cc2c1[nH]c1cnccc12)c1cccnc1
inactive: [1] | [13] | [8] | [11] | [15]
active: [4] 14.8 µM | [5] 4.18 µM | [14] 24.1 µM

CC(C)C(=O)Nc1ncc(-c2cc(C(F)F)nn2-c2c(Cl)cccc2Cl)s1
active: [1] 13.2 µM | [3] 20.9 µM | [7] 16.6 µM | [9] 18.7 µM | [14] 24.1 µM | [11] 23.5 µM
inactive: [13]
